# Screening data (PubChem)
# An excerpt weighted towards active compounds, which were near 19% of everything screened.
# HepG2 viability – HepG2 cytotoxicity, counter-screen for TGF-b inhibitors | HepG2 CAGA-GFP viability, ATP luminescence, 18 h | AID 588856 | Potency, µM (top dose mostly 46.1 µM), for inactives: at the highest dose activity change, negative = cytotoxicity, hits mostly cytotoxic | 0.76% of 410,000 active; note: potency is the fitted concentration of half-maximal effect
#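 HepG2 CAGA-GFP cells (1000/well, DMEM with 1% FBS) received compound, then TGF-beta at 500 pg/mL final, and were incubated 18 hours at 37 degrees C. Viability was read by CellTiter-Glo luminescence. Media-only wells were set as complete cell-killing and DMSO as no toxicity.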
# IL-1B inflam inh – inflammasome signaling inhibition, IL-1 beta readout; THP-1 LPS/ATP IL-1B secretion, AlphaLISA, 16 h; stronger effect = lower value; activity change, % at 57.5 µM; 4.7% of 360,000 active; AID 743279; in the data active = activity change below about -50%; inconclusive = mostly about -30% to -49%; note: % is set by controls: 0 for no effect and ±100 for the full control effect
#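 Secreted IL-1B measured by AlphaLISA bead assay after 16 h compound exposure of THP-1 cells; compounds (final up to 57.5 uM) added 1 h before LPS (250 ng/mL) and ATP (1.25 mM) stimulation; lower signal means less secretion.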
# DT40 TDP1 CPT – growth inhibition of DT40 Tdp1-/-;hTDP1 cells with camptothecin (screen for TDP1 inhibitors) | AID 686979 | Potency, µM (series often up to 46.2 µM), for the others: top-dose activity change, negative = growth inhibition, usual class: inhibitors | chicken DT40 Tdp1-/-;hTDP1 cells + 20 nM CPT, ATP luminescence, 48 h | 12% of 420,000 active; note: potency is the fitted concentration of half-maximal effect; % is set by controls: 0 for no effect and ±100 for the full control effect; nearly all actives have a fitted effect of over 55% in size
#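 Chicken DT40 Tdp1-/- cells stably complemented with human TDP1 were seeded at 400 cells/well in medium containing 20 nM camptothecin, exposed to pin-transferred compounds, and grown at 37 °C for at least 48 hr. Viability was read as ATP luminescence.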
# S-ASM inh – inhibitors of human secretory acid sphingomyelinase | P17405 | placental ASM, HMU-PC fluorogenic substrate, 60 min | Potency, µM (highest dose often 57.5 µM), for inactives: at the top dose activity change, negative = inhibition, actives largely listed as inhibitors | 0.006% of 340,000 active | AID 504937; note: potency is the fitted concentration of half-maximal effect
# Target sequence (P17405 47-631 limits assumed): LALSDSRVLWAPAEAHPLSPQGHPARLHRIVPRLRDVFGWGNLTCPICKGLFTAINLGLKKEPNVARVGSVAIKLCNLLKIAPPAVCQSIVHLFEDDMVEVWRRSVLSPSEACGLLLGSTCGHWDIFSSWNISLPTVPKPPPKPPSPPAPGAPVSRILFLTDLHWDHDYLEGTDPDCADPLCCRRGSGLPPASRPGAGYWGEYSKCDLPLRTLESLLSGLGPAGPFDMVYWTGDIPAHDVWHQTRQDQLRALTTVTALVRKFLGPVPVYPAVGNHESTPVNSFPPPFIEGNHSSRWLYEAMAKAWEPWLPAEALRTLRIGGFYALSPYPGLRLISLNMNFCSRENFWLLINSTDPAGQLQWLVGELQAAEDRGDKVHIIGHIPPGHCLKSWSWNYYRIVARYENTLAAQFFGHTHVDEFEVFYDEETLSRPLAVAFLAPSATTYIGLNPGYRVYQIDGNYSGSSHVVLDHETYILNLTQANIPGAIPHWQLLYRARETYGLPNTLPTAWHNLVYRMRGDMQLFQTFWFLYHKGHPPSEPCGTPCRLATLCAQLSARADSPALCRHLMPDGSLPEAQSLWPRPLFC
#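 Steps: dispense placental human ASM, pin compound, wait 10 min at room temperature, add HMU-PC0 substrate at 9 uM final, incubate 60 min at 37 °C, add stop solution raising pH to 10, read fluorescence.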
# DT40 TDP1 no CPT – qHTS for Inhibitors of human tyrosyl-DNA phosphodiesterase 1 (TDP1): qHTS in cells in absence of CPT; DT40 Tdp1-/- hTDP1 cells, no CPT, ATP luminescence, 48 h; Potency, µM (series often up to 46.2 µM), for the others: at the top dose activity change, negative = growth inhibition, most hits filed as inhibitors; 15% of 420,000 active; AID 686978, 2013; note: potency is the fitted concentration of half-maximal effect; % is set by controls: 0 for no effect and ±100 for the full control effect; nearly all actives have a fitted effect of over 55% in size
#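 A cellular qHTS used chicken DT40 cells lacking endogenous Tdp1 but carrying stably transfected human TDP1. Compounds were applied without camptothecin, and cell growth kinetics were judged by ATP-dependent luminescence after ≥48 hr.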
# TGFb SMAD3 inh – TGF-b pathway inhibition; Potency, µM (top dose mostly 46.1 µM), inactives show at the top dose activity, negative = inhibition, hits mostly inhibitors; HepG2 CAGA-GFP TGF-b/SMAD3 reporter, GFP fluorescence, 18 h; TGF-beta stimulated, 500 pg/mL final; 1.2% of 410,000 active; note: potency is the fitted concentration of half-maximal effect; % is set by controls: 0 for no effect and ±100 for the full control effect; nearly all actives have a fitted effect of over 65% in size
#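 Inhibition was scored as loss of TGF-beta-induced (500 pg/mL final, 18 hours, 37 degrees C) GFP in HEPG2 cells carrying a CAGA-GFP reporter, in DMEM with 1% FBS. Well GFP was summed per cell; Activity was normalised to unstimulated and stimulated DMSO wells, then concentration-response fitting.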
# Numbers without * were called inactive; i = inactive; ? = inconclusive; . = no result shown. Unless noted, calls come from the whole dose curve; as a rule, active = well fitted curve in the direction sought with a large enough effect; inconclusive = small, poorly fitted or top-dose-only effect, or another doubt; inactive = no such curve, though single readings can be large; an effect the other way counts as inactive or inconclusive.
SMILES,HepG2 viability,IL-1B inflam inh,DT40 TDP1 CPT,S-ASM inh,DT40 TDP1 no CPT,TGFb SMAD3 inh
c1ccc(N2CCN(c3nc4cc5c(cc4s3)OCCO5)CC2)cc1,5%,-7,?,2%,-20%,0%
COc1cccc2c1Oc1cc([N+](=O)[O-])cc(N(C)C(C)=O)c1C=C2,-9%,2,?,2%,21µM*,-17%
CCCC(=O)OC/C(O)=C(\C#N)c1nc2ccccc2[nH]1,-7%,-105*,-14%,4%,?,-12%
Cn1c(=O)c2sccc2n2c(CCCC(=O)Nc3ccc(Cl)cc3)nnc12,0%,.,21µM*,.,?,-5%
COc1cccc(C(=O)Nc2ccc(N3CCN(Cc4ccccc4)CC3)cc2)c1,-14%,?,?,-2%,?,?
CCOC(=O)C(=O)c1c(-c2ccc(C)cc2)nc2ccccn12,-28%,-16,23µM*,-4%,?,-20%
COc1cc2ccccc2cc1C(=O)N1CCc2ccccc21,-22%,1,16µM*,-2%,15µM*,-24%
COc1ccc(/C=N/NC(=O)Cn2nc(C)c([N+](=O)[O-])c2C)cc1,-6%,0,12µM*,0%,?,2%
COc1ccc(NC(=O)Cn2c(=O)oc3cc(S(=O)(=O)NC(C)C)ccc32)cc1OC,3%,.,-25%,.,?,0%
O=C(/C=C/c1cccc2ccccc12)N1CCOCC1,-6%,-14,0%,14%,-8%,-20%
COc1cc2c(C(=O)N3CCN(C)CC3)c(C)n(-c3ccccc3)c2cc1Br,-3%,-16,2%,0%,16%,-11%
COc1ccc(-c2noc(CSc3nnc(C)n3-c3ccc(C)c(C)c3)n2)c(OC)c1,-37%,.,?,.,18µM*,-1%
CCOC(=O)C1(CCOC)CCN(Cc2cccc(OCc3ccccc3)c2)CC1,-40%,0,15µM*,2%,16µM*,-15%
Cc1cc(C)cc(OCC(=O)OC/C(O)=C(\C#N)c2nc3ccccc3[nH]2)c1,-1%,-98*,?,4%,21µM*,-6%
Cc1ccc(NC(=O)c2nc[nH]c2C(=O)NCCN(CCNC(=O)c2[nH]cnc2C(=O)Nc2ccc(C)cc2)CCNC(=O)c2[nH]cnc2C(=O)Nc2ccc(C)cc2)cc1,-9%,?,?,-13%,16µM*,-20%
O=C(O)c1ccc(Nc2ncnc3scc(-c4ccccc4)c23)cc1,-12%,13,2.6µM*,2%,4.1µM*,2%
CC(C)C[C@H](NC(=O)c1[nH]cnc1C(=O)N[C@@H](C)C(=O)OCc1ccccc1)C(=O)OCc1ccccc1,-19%,-5,?,-9%,?,?
CC1=NN(C(C#N)c2ccc(F)cc2)C(c2ccccc2)C1 (stereo not given),20%,-2,6%,-2%,0%,2%
Cc1cc(NC(=O)CCC(=O)N(c2ccccc2)C(C)C(=O)NC2CCCC2)no1 (stereo not given),8%,34,3%,1%,-4%,1%
CCN(c1ccccc1)S(=O)(=O)c1ccc(OC)c(NC(=O)Cn2cnc3c2c(=O)n(C)c(=O)n3C)c1,21%,-13,?,-1%,?,2.8µM*
CC1=NN(C(N)=S)C(=O)C1N=Nc1c(Cl)cc([N+](=O)[O-])cc1Cl (stereo not given),-35%,-19,?,0%,16µM*,?
N=C1S/C(=C\c2ccc(-c3cccc(Cl)c3)o2)C(=O)N1c1nccs1,2%,-14,3.3µM*,-12%,2.6µM*,?
CCOC(=O)c1sc(NC(C)=O)nc1C,-7%,?,?,3%,-25%,-4%
CC(=O)Nc1cc(-c2ccccc2N(C)C)cn2c(-c3ccc(S(C)(=O)=O)cc3)cnc12,-23%,-12,?,.,18µM*,27%
CC1(C)CC(=O)C(C=Nc2cccnc2/N=C/C2=C(O)CC(C)(C)CC2=O)=C(O)C1,-2%,-10,4.6µM*,2%,?,3%
SMILES,HepG2 viability,IL-1B inflam inh,DT40 TDP1 CPT,S-ASM inh,DT40 TDP1 no CPT,TGFb SMAD3 inh
Cc1ccc(-n2c(-c3ccco3)nc3c(cnn3-c3ccccc3Cl)c2=O)cc1,-36%,.,-4%,.,-21%,-21%
O=C(NCC(c1cccnc1)N1CCc2ccccc21)c1ccc(F)c(F)c1 (stereo not given),-30%,.,13µM*,.,9.2µM*,?
CC1=C(C(=O)NCc2ccc(Cl)cc2)C2(CCCCC2)OC1=O,-33%,.,?,.,-26%,-15%
Cc1cc(C(=O)Nc2c(C)nn(Cc3ccc(F)cc3)c2C)on1,2%,-1,8%,-3%,-13%,2%
Cc1ccc2c(c1)c1nnc(SCC(=O)N3CCN(c4ccc(F)cc4)CC3)nc1n2CC(=O)O,7%,17,0%,0%,-19%,5%
N#CC1=C(N)Oc2cc(O)ccc2C1c1cccs1 (stereo not given),-33%,20,?,2%,?,9%
Cc1noc(C)c1S(=O)(=O)N(C)C[C@H]1OCCCC[C@H](C)Oc2ccc(NC(=O)CCCN(C)C)cc2C(=O)N([C@H](C)CO)C[C@@H]1C,-76%,-11,-17%,.,-13%,-1%
Cc1ccc2[nH]c(=O)c(CN(Cc3ccco3)Cc3nnnn3Cc3ccco3)cc2c1,-6%,.,?,.,?,2%
COc1cccc(/C=C(\C#N)c2nc3ccccc3[nH]2)c1OCC(=O)O,-22%,6,-3%,5%,11%,2%
CN(c1ccccc1)S(=O)(=O)c1ccc(C(=O)Nc2nnc(C3=COCCO3)o2)cc1,-36%,0,?,0%,?,-22%
Cc1[nH]n(C(N)=S)c(=O)c1N=Nc1ccc([N+](=O)[O-])cc1Cl,10%,21,?,3%,2.9µM*,0%
Cc1cc(NCCOCCO)n2ncc(-c3ccc(Cl)cc3)c2n1,-34%,-4,2%,7%,-25%,0%
CC(C)CN(CC(C)C)C(=O)CN1C(=O)NC2(CCCc3ccccc32)C1=O (stereo not given),-1%,-5,-11%,-2%,-27%,-2%
COc1cc(OC)cc(C(=O)NC(=S)NNC(=O)c2cnccn2)c1,1%,37,5.8µM*,-2%,5.2µM*,-3%
CC1(Cc2ccc(OC(F)(F)F)cc2)C(=O)Nc2c(Cl)ccc(Cl)c21 (stereo not given),-113%,48,?,.,?,16µM*
COc1ccc(NC(=O)CCCSc2nc(-c3ccco3)cc(C(F)(F)F)n2)c(OC)c1,-13%,.,?,.,?,?
